Structures are written as SMILES. “And” between values parts separate entries of the source, which are not always exact repeats. Identical values can stand only once. This is part of a sample that, as a whole, favours compounds with a hit. Of some 83,000 tested, about 20% had one in any assay.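 Each cell line was grown in a 96-well plate and treated with one concentration of compound for 48 hours. Values below 10 were considered active.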 The source made the active and inactive calls.

For this test, the system named is HL-60(TB) leukemia. The test can be described thus: NCI-60 one-dose screen, 48 h (100 = growth as untreated, 0 = no growth, -100 = all killed). As to conditions: 10 µM unless noted.
On to `Cc1cccc(-c2nc(Nc3ccc(C)c(S(N)(=O)=O)c3)c3ccccc3n2)c1`, for which the growth is 26% (inactive).
As for `O/N=C(\CSc1nnc(-c2c[nH]c3ccccc23)n1-c1ccccc1)c1ccc(Cl)cc1`, the growth is -25.9% (active).
For `COc1cc2c3c(n(CCCN4CCC[C@@H]4CO)c(=O)c2cc1OC)-c1cc2c(cc1C3=O)OCO2`, the growth is -15.4% (active).
As for `CC(=O)OC[C@@]1(C)C2CC[C@]3(C)C(CC=C4C5CC(C)(C)CC[C@]5(C(=O)Nc5ccc(C)cc5)CC[C@]43C)[C@@]2(C)C[C@@H](OC(C)=O)[C@@H]1OC(C)=O` (stereo partly drawn), the figure is 31.6% (inactive).
In the case of `Nc1cccc(-n2c(COc3ccc(I)cc3)nc3ccccc32)c1` it was 118% (inactive) and 98% (inactive); in that of `Cc1cc(=O)oc2cc(OCCCCOc3ccc(/C=C/C(=O)Nc4ccccc4[N+](=O)[O-])cc3)ccc12`, 101% (inactive); in that of `O=C(/C=C/c1ccc(O)c(O)c1)NC1CCOC1O` (stereo not drawn), 99.1% (inactive).
On to `Nc1nn2c(-c3cc4cc(Br)ccc4oc3=O)ccnc2c1N=Nc1ccc(S(N)(=O)=O)cc1`, for which the growth is 104% (inactive).
With `C#CCOc1cc(N(CC)CC)ccc1C(C(=O)NC(C)(C)C)N(C(=O)C1CCc2cc(F)ccc2O1)c1cc(C)cc(C)c1` (stereo not drawn), the growth was 7.34% (active).
`Nc1nnc(-c2c[nH]c3ncc(Br)cc23)c(-c2c[nH]c3ccc(Br)cc23)n1`: the growth was 11.2% (inactive).
For the compound `COC[C@@H](CC(C)C)N=C1NC(=O)/C(=C/c2ccc3ncoc3c2)N1`, the growth is 1.03% (active).
As for `O=C1NC(=S)S/C1=C\c1cn(-c2ccccc2)nc1-c1ccc([N+](=O)[O-])cc1`, the figure is 9.92% (active); as for `Cc1ccc(C(C(=O)NC2CCCCC2)N(Cc2ccccc2Cl)C(=O)c2ccc(CN3CCOCC3)o2)o1` (stereo not drawn), 84.6% (inactive).
In the case of `CC1=C(C(=O)OC(C)C)C(c2cccc(O)c2)NC(=S)N1` (stereo not drawn), the growth was 99.2% (inactive).
In the case of `Cc1ccc(S(=O)(=O)N2CCN(S(=O)(=O)c3oc(-c4ccccc4)nc3C#N)CC2)cc1` it was 69.4% (inactive); in that of `CN1C(=O)/C(=C/c2ccc(C(=O)Nc3ncc(Cc4ccc(Cl)cc4Cl)s3)cc2)SC1=S`, 19.2% (inactive).
As for `Clc1cccc(Cl)c1/C=C/c1cc(/C=C/c2ccc(Br)cc2)c2ccccc2n1`, the figure is 101% (inactive); as for `CC1(C)CC[C@]2(C(=O)Nc3ccc(F)cc3)CC[C@]3(C)C(=CCC4[C@@]5(C)C[C@@H](O)[C@H](O)[C@@](C)(CO)C5CC[C@]43C)C2C1` (stereo partly drawn), -11.7% (active); as for `N#Cc1ccc(-c2nn(-c3ccc(C(=O)O)cc3)cc2CNc2ccc(Cl)cc2)cc1`, 87.8% (inactive).
In the case of `CONC[C@]1(C)C=C2C(=O)[C@](C)(O)C3(CC3)C(C)=C2[C@H]1O`, the growth is -29.3% (active).
Consider `O=C(Nc1ccc(Cl)c(C(F)(F)F)c1)N1CCN(c2cc(-c3cn(-c4ccccc4)nc3-c3cccc(O)c3)ccn2)CC1`, for which the growth is -34.3% (active).
As for `CN1C(=O)/C(=C\C(=O)c2cc3ccccc3oc2=O)c2ccccc21`, the figure is 79.3% (inactive); as for `O=C1/C(=C/c2cnc(-c3ccccc3)s2)SC(=S)N1Cc1ccc2c(c1)OCO2`, 69% (inactive).
In the case of `Nc1nc2cc(-c3ccc4ncnc(NCc5ccccc5)c4c3)ccc2o1`, the growth was -43.8% (active).
In the case of `Cc1ccc(NCC(=O)Nn2c(COc3ccccc3)nc3ccccc3c2=O)cc1` it was 93.9% (inactive).
In the case of `COc1ccc(-c2cc(-c3cc(C(C)C)c(O)cc3C)nn2-c2ccc(S(N)(=O)=O)cc2)cc1` it was 9.51% (active).
In the case of `COc1ccccc1[C@H]1C(C(=O)c2ccc(Cl)cc2)C2(N[C@@H]1c1ccccc1)C(=O)Nc1ccccc12` (stereo partly drawn) it was -29.6% (active).
For `O=C(Cn1nc(-c2ccccc2)ccc1=O)N/N=C/c1ccc(N2CCOCC2)cc1`, the growth is 96.3% (inactive).

The record behind these values is PubChem BioAssay (NCI).
